# Screens from PubChem BioAssay.
# HTT cytoprotect = cytoprotection in Huntington HTT-Q103 PC12 cell model | PC12 HTT-Q103 induced, cytoprotection, ATP luminescence, 40 h | Potency, µM (doses to about 56.4 µM), for the others: cytoprotection (ATP increase), hits mostly activators | 230,000 tested, 0.14% active | AID 1471; also: potency is read from the fitted curve at half-maximal effect; % of control where 0% means no effect; nearly all actives have a fitted effect of over 45% in size
#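 Cells were plated at 1500 per well in phenol red-free DMEM with 5% equine and 5% calf serum. Tebufenozide (100 nM final) and compounds were added, then ATPlite reagent, and luminescence was read.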
# IMPase inh = cell-permeable inhibitors of inositol monophosphatase (IMPase); CHO-M1 cells, IP1 accumulation, HTRF TR-FRET ratio; AID 901; P97697; inhibition (IP1 accumulation), % at 46.1 µM; 120,000 tested, under 10 active; active = well fitted curve in the direction sought with a large enough effect in the signal ratio, not every such curve was filed as active; inconclusive = small, poorly fitted or top-dose-only effect, or a change in a side signal; inactive = no such curve, though single readings can be large or run the other way; the % refers to the signal ratio;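 also: cells stimulated with carbachol in lithium chloride buffer; plate controls were DMSO basal wells for no effect and reference inhibitor wells for full effect; higher means more IMPase inhibition seen as more IP1 and lower FRET ratio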
#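 CHO-M1, 2000 cells/well, cultured 16–30 h; cpd up to 46 uM; carbachol (50 uM solution, stimulation buffer w/ 50 mM LiCl, pH 7.4), 30 min 37C; IP-One TR-FRET, 10 min RT; Ex 320/Em 665, 620; Hill-fit AC50.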
# HttQ103 aggreg = inhibitors of mutant huntingtin aggregate formation in PC12 cells. PC12 HttQ103-GFP aggregates, Acumen cytometry, 40 h. Potency, µM (highest dose often 46.1 µM), without a hit: top-dose activity change, negative = inhibition, hits mostly inhibitors. 220,000 tested, 1.1% active; also: potency is read from the fitted curve at half-maximal effect; % is scaled to controls: 0 for no effect and ±100 for the full control effect; nearly all actives have a fitted effect of over 60% in size
#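 Steps: seed 1500 PC12 HTTQ103-GFP cells/well; add tebufenozide, 100 nM final; add compound titration; add ATPLite reagent; quantify GFP aggregates by laser scanning cytometry.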
# IMPase Li inh = cell-permeable IMPase inhibitors with lithium potentiation | CHO-M1 cells, IP1 TR-FRET (IP-One), carbachol + lithium | Potency, µM (top dose mostly 59.4 µM), inactives show top-dose activity, negative = IMPase inhibition, usual class: inhibitors | 210,000 tested, 0.35% active | AID 1457;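 also: IP1 builds up when IMPase is blocked and the TR-FRET signal falls; potency is read from the fitted curve at half-maximal effect; plate controls were basal vehicle for no effect and high inhibitor control for full effect; nearly all actives have a fitted effect of over 50% in size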
#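 CHO-M1, 2000 cells/well, 16–30 h culture; cpd + low Li+, 30 min 37C; lysis with d2-IP1/Eu-anti-IP1 Ab, 10 min RT; TR-FRET 665/620 ratio and 620 channel; AC50 via Hill.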
# HPGD inh = HPGD (human) dehydrogenase inhibition | purified HPGD, NADH fluorescence kinetic, PGE2 substrate | Potency, µM, for inactives: top-dose activity change, negative = inhibition, actives largely listed as inhibitors | 150,000 tested, 4.3% active | AID 894; active = well fitted inhibition curve with a large enough effect, not every such curve was filed as active; inconclusive = small, poorly fitted or top-dose-only effect, or another doubt; inactive = no such curve, though single readings can be large or run the other way; also: potency is read from the fitted curve at half-maximal effect; % is scaled to controls: 0 for no effect and ±100 for the full control effect
# Target sequence (P15428 whole entry, looked up): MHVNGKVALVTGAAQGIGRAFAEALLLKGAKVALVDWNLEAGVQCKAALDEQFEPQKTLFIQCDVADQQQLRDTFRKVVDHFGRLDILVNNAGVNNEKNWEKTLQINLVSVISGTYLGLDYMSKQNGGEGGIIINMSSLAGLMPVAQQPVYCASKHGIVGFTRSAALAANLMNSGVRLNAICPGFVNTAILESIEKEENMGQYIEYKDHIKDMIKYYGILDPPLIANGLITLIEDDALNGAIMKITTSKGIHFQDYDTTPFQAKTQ
#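 20 nM HPGD preincubated 15 min at room temperature with compound in 50 mM Tris-HCl pH 8, 0.01% Tween 20. Started with 1 mM NAD+ and 30 uM prostaglandin E2; NADH fluorescence (360/450 nm) read 5 times over 30-s intervals, last minus first.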
# ALDH1A1 block = ALDH1A1 (human) enzyme inhibition; Purified ALDH1A1, NADH fluorescence, propionaldehyde substrate; 220,000 tested, 7.3% active; Potency, µM (series often up to 75.3 µM), for inactives: at the highest dose activity, negative = inhibition, actives largely listed as inhibitors; active = well fitted inhibition curve with a large enough effect, not every such curve was filed as active; inconclusive = small, poorly fitted or top-dose-only effect, or another doubt; inactive = no such curve, though single readings can be large or run the other way;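 also: potency is read from the fitted curve at half-maximal effect; plate controls were no enzyme wells and a reference inhibitor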
# Target sequence (P00352 whole entry, looked up): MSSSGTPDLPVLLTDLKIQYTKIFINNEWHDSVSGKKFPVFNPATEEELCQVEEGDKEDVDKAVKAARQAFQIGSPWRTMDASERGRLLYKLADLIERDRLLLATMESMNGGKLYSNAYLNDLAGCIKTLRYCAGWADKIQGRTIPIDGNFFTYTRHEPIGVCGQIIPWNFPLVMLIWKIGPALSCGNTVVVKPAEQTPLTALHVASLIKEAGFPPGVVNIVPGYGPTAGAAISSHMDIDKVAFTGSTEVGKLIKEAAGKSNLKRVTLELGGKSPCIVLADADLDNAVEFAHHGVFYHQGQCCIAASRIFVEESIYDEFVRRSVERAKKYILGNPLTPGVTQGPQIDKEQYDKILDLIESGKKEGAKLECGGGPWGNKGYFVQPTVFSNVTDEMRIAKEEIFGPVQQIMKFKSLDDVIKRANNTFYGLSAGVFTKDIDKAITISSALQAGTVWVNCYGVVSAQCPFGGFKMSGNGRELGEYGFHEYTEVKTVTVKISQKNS
# An asterisk follows results filed as active; u = inconclusive; x = not tested or not shown; [ ] = remark or other dose. Only some compounds are listed: those with a hit (about 9.4% of all), similar ones and a draw of the others. Unless noted, calls follow the shape of the dose curve; as a rule, active = well fitted curve in the direction sought with a large enough effect; inconclusive = small, poorly fitted or top-dose-only effect, or another doubt; inactive = no such curve, though single readings can be large; an effect the other way counts as inactive or inconclusive.
SMILES,HTT cytoprotect,IMPase inh,HttQ103 aggreg,IMPase Li inh,HPGD inh,ALDH1A1 block
O=C(N/N=C/C1CC=CCC1)c1ccc(O)cc1O (configuration not stated),-42%[10 µM],x,-21%,-4%,-9%,u
O=C1CN(C(=O)CSc2nnc(Nc3ccccc3)s2)c2ccccc2N1,-14%[10 µM],x,-2%,6%,2.2µM*,28µM*
CN(C)CCCO[C@H]1[C@@H]2OC(C)(C)O[C@@H]2O[C@@H]1[C@H](O)CO,u,-4[20.6 µM],x,3%,3%,10%[20.9 µM]
Cc1noc(C)c1-c1nc(N(C)Cc2ccco2)c2ccccc2n1,-28%,x,x,15%,x,u
COC(=O)C(Cc1cncn1COCc1ccccc1)NC(=O)OC(C)(C)C (configuration not stated),2%,4,16%,-18%[38.3 µM],-5%,20µM*
Cc1ccc(C2=NC(=O)/C(=C/c3cc(O)c(O)c(Br)c3)S2)cc1,0%,x,u,80%,x,10µM*
Cc1cc(S(=O)(=O)N2CCN(c3ccccc3O)CC2)c(C)s1,-25%,0,-9%,5%[38.3 µM],-6%,u
CCCCN=C(NNc1ccc(Br)cc1)C(=O)OCC,-4%[10 µM],16,-10%,22%,-27%,14µM*
O=C(Nc1ccc(S(=O)(=O)N2CCc3ccccc32)cc1)c1ccco1,-6%[10 µM],3,u,15%[38.3 µM],-19%,25µM*
COc1ccccc1CNC(=O)CC(C)C,u,3,u,-7%[38.3 µM],25µM*,2%
Fc1ccc(C(NCCc2ccccc2)c2nnc(-c3ccccc3Cl)o2)cc1 (configuration not stated),x,7,x,x,x,x
CC(=O)Nc1ccc(S(=O)(=O)N2CCN(C(C)CCc3ccccc3)CC2)cc1 (configuration not stated),-4%,-1,-2%,21%[38.3 µM],2%,32µM*
CCCn1c(C)nc2c(NCCN(C)C)nc(C)nc21,11%,x,x,-3%,-19%,1%
Cc1c(Cl)cccc1NC(=O)CSc1nc2c(c(=O)[nH]1)CCCC2,x,x,-3%,-4%,-14%,5%
Fc1ccc(C(Nc2ccccc2Cl)c2nnc(-c3ccccc3Cl)o2)cc1 (configuration not stated),x,12,x,x,x,x
CSc1nc2sc3c(c2c(=O)n1Cc1ccccc1)CCC(C(C)(C)C)C3 (configuration not stated),x,7,x,x,x,x
N#C/C(=C/c1cn(Cc2ccc(F)cc2)c2ccccc12)C(=O)Nc1cccc(Cl)c1,x,0,x,x,x,x
O=C(COC(=O)c1ccc2c(c1)S(=O)(=O)N=C1CCCCCN12)NCc1cccs1,-7%[10 µM],x,13%[9.22 µM],x,x,14µM*
CCCCC#CC1C=CC(OC(C)=O)C(COC(C)=O)O1 (configuration not stated),u,x,x,x,x,3.5µM*
Cc1sc2ncnc(NCCN3CCOCC3)c2c1C,-4%,5,11µM*,46%[38.3 µM],-5%,-11%
Cc1cc(C)c(NC(=O)C2CSCCS2)c(C)c1 (configuration not stated),4%[10 µM],x,8%,-2%,22µM*,-4%
C(=N\N(Cc1ccccc1)c1ccccc1)/c1ccco1,-30%,x,11%,18%,x,14µM*
O=C(N/N=C/c1ccccc1)c1ccc(N2CCOCC2)c([N+](=O)[O-])c1,x,x,11%,3%,-26%,u
COC(=O)c1ccc(C(=O)OC)c(NC(=O)CN2CCCCC2)c1,x,x,11%,7%,x,u
CCOc1ccc(C2CC(=O)n3nc(-c4ccc(C)cc4)nc3S2)cc1OC (configuration not stated),x,-2,x,x,x,x
SMILES,HTT cytoprotect,IMPase inh,HttQ103 aggreg,IMPase Li inh,HPGD inh,ALDH1A1 block
O=[N+]([O-])c1ccc(Sc2n[nH]c(-c3ccccc3)n2)nc1,-2%,-3,-15%,-8%[38.3 µM],8.9µM*,-15%
CCN(CC)CCNC(=O)c1ccc(N2CCCCC2)c(NS(=O)(=O)c2ccc(C)cc2)c1,-13%[10 µM],4,-9%,11%,-8%,20µM*
Cc1cnc(C(=O)OCC(=O)c2csc(N3CCCCC3)n2)cn1,-3%,2,31%,-7%[38.3 µM],u,18µM*
O=C1c2ccccc2C(=O)N1CCCCN(C(=O)c1cc([N+](=O)[O-])cc([N+](=O)[O-])c1)c1ccc(Cl)cc1,17%[10 µM],x,10%,4%,-7%,1.4µM*
C[C@@](O)(CNS(=O)(=O)c1ccccc1)c1ccccc1,5%[10 µM],x,x,-2%,-3%,-3%[13.5 µM]
N#CC1=C(N)C(C#N)(C#N)C(c2cccnc2)C2COCC=C12 (configuration not stated),-26%[10 µM],-2,-11%,-1%[38.3 µM],28µM*,4%
CCc1nc2c(sc3nc4c(cc32)COC(C)(C)C4)c(=O)n1Cc1ccco1,-30%,-3,-8%,39%[38.3 µM],-27%,2.5µM*
COCCOC(=O)c1[nH]c2c(c1C)C(=O)C(C(=O)OC)C(C)C2 (configuration not stated),-50%,1,2%,-7%[38.3 µM],-7%,-6%
O=C(O)CSc1ccc([N+](=O)[O-])cc1[N+](=O)[O-],3%[10 µM],x,x,14%,-6%,0%[13.5 µM]
CCN(CC)C(=O)c1cc2cc([N+](=O)[O-])ccc2s1,-27%,-4,-4%,5%[38.3 µM],28µM*,-5%
COc1ccc2cnoc(=O)c2c1OC,-10%,x,x,-23%,u,u
Cc1ccc(S(=O)(=O)N2CCOCC2)cc1NC(=O)c1cc2c(s1)CCC2,9%,1,-24%,2%[38.3 µM],-5%,u
CCn1c2ccccc2c2cc(/C=N/n3cn[nH]c3=S)ccc21,-26%,6,-13%,1%[38.3 µM],16µM*,22µM*
COc1ccc(-n2cc(-c3ccc(Br)cc3)[nH]c2=S)cc1,0%[10 µM],x,18%,11µM*,x,u
Cc1noc(NS(=O)(=O)c2ccc(NC(=O)c3ccc(Br)cc3)cc2)c1C,x,-1,x,x,x,x
CCOc1ccccc1-n1nnnc1SCC(=O)NCc1ccco1,x,x,x,9%,x,u
Cc1cc(O)c(C(C)(C)C)cc1Sc1cc(C(C)(C)C)c(O)cc1C,-235%,x,x,-5%,-28%,u
CC(=O)c1ccc(NC(=S)NNC(=O)NC2CCCCC2)cc1,-17%,x,29%,5%,x,1µM*
O=C(O)c1ccc(Nc2ncnc3scc(-c4ccccc4)c23)cc1,10%[10 µM],x,5%[9.22 µM],-3%,x,u
COc1cc2c(cc1OC)C(C(=O)c1ccc(OC)c(OC)c1O)=NCC2,-30%,x,x,14%,u,-7%
Cc1onc(-c2ccccc2)c1C(=O)Nc1ccc(-c2nnc3n2CCCCC3)cc1,-11%[10 µM],9,-19%,1%[38.3 µM],7.1µM*,3%
COc1cc(/C=C(\C#N)c2nc3ccc(C)cc3[nH]2)c([N+](=O)[O-])cc1OC,-31%,1,21%,8%[38.3 µM],-12%,4%
